Measured values as given in publication PMC8384837, “Expanding the binding specificity for RNA recognition by a PUF domain”.
Changes are numbered by the printed parent chain.

Tests used:
Experiment in all cases: yeast three-hybrid, YBZ-1, SC-Leu-His + 0.5 mM 3-AT, 4 days
Settings in all cases: tags: N-Gal4 AD-HA kept; label: inside an RPR1-promoter hybrid RNA with tandem MS2 sites; ssRNA
[1] = molecular target: PUM1 PUF domain R4-SNA (Homo sapiens, UniProt Q14671 828-1176, N971S;H972N;Q975A)
Procedure, shortened: (§1)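 Each repeat of the Pumilio-1 PUF domain was randomized at its three base-contacting residues, and these libraries were co-expressed from a centromeric plasmid with matching RNA elements in strain YBZ-1. After four days on SC-Leu (input) or SC-Leu-His + 0.5 mM 3-AT (selection), the repeat regions were PCR-amplified and Illumina-sequenced. The interaction score compares variant frequency between input and selection as a log change, computed in log2 with a pseudocount of 1 for absent variants.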

[2] = molecular target: PUM1 PUF domain R4-QFL (Homo sapiens, UniProt Q14671 828-1176, N971Q;H972F;Q975L)
Procedure, shortened: as §1

[3] = molecular target: T1, PUM1 PUF domain R6-RRK (Homo sapiens, UniProt Q14671 828-1176, N1043R;Y1044R;Q1047K)
T1 sequence: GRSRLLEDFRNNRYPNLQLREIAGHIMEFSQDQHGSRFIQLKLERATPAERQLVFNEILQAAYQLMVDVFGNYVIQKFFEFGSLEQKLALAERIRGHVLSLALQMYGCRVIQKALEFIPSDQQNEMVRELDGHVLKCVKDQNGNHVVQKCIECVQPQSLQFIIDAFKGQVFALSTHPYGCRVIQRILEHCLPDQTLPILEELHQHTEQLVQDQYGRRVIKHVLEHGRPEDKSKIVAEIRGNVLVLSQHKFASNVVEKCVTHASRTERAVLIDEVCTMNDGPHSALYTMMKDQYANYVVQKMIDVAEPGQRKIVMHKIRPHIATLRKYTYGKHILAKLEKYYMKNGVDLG
Procedure, shortened: as §1

[4] = molecular target: PUM1 PUF domain R1-RRC (Homo sapiens, UniProt Q14671 828-1176, S863R;Q867C)
Procedure, shortened: as §1

[5] = molecular target: T2, PUM1 PUF domain R6-TWT (Homo sapiens, UniProt Q14671 828-1176, N1043T;Y1044W;Q1047T)
T2 sequence: T1 sequence with R216T, R217W, K220T
Procedure, shortened: as §1

[6] = molecular target: T3, PUM1 PUF domain R6-CWV (Homo sapiens, UniProt Q14671 828-1176, N1043C;Y1044W;Q1047V)
T3 sequence: T1 sequence with R216C, R217W, K220V
Procedure, shortened: as §1

[7] = molecular target: T4, PUM1 PUF domain R6-FWG (Homo sapiens, UniProt Q14671 828-1176, N1043F;Y1044W;Q1047G)
T4 sequence: T1 sequence with R216F, R217W, K220G
Procedure, shortened: as §1

[8] = molecular target: PUM1 PUF domain R7-KCQ (Homo sapiens, UniProt Q14671 828-1176, S1079K;N1080C;E1083Q)
Procedure, shortened: as §1

[9] = molecular target: PUM1 PUF domain R7-ENS (Homo sapiens, UniProt Q14671 828-1176, S1079E;E1083S)
Procedure, shortened: as §1

[10] = molecular target: PUM1 PUF domain R5-RHL (Homo sapiens, UniProt Q14671 828-1176, C1007R;R1008H;Q1011L)
Procedure, shortened: as §1

[11] = molecular target: PUM1 PUF domain R5-HRE (Homo sapiens, UniProt Q14671 828-1176, C1007H;Q1011E)
Procedure, shortened: as §1

[12] = molecular target: PUM1 PUF domain R5-KGK (Homo sapiens, UniProt Q14671 828-1176, C1007K;R1008G;Q1011K)
Procedure, shortened: as §1

[13] = molecular target: PUM1 PUF domain R5-KSI (Homo sapiens, UniProt Q14671 828-1176, C1007K;R1008S;Q1011I)
Procedure, shortened: as §1

[14] = molecular target: PUM1 PUF domain R5-KFR (Homo sapiens, UniProt Q14671 828-1176, C1007K;R1008F;Q1011R)
Procedure, shortened: as §1

[15] = molecular target: PUM1 PUF domain R5-DYD (Homo sapiens, UniProt Q14671 828-1176, C1007D;R1008Y;Q1011D)
Procedure, shortened: as §1

[16] = molecular target: PUM1 PUF domain R3-WWD (Homo sapiens, UniProt Q14671 828-1176, C935W;R936W;Q939D)
Procedure, shortened: as §1

[17] = molecular target: T5, PUM1 PUF domain R6-PFE (Homo sapiens, UniProt Q14671 828-1176, N1043P;Y1044F;Q1047E)
T5 sequence: T1 sequence with R216P, R217F, K220E
Procedure, shortened: as §1

GGCUAGAACUAGUGGAUCCCCCGGCGCCCGGCGGCUCGAGCCCGGGUAAGUGUACAUAGUCUGCAUGCCGCCGGGCGCCAUGCCUGCAGGUCGACUCUAGAAAACAUG
binding signal [1]: 3.14 log2 enrichment (interaction score)

GGCUAGAACUAGUGGAUCCCCCGGCGCCCGGCGGCUCGAGCCCGGGUAAGUGUAUAUAGUCUGCAUGCCGCCGGGCGCCAUGCCUGCAGGUCGACUCUAGAAAACAUG
binding signal [2]: 4.92 log2 enrichment (interaction score) | binding signal [1]: 4.15 log2 enrichment (interaction score)

GGCUAGAACUAGUGGAUCCCCCGGCGCCCGGCGGCUCGAGCCCGGGUAAGUGCAAAUAGUCUGCAUGCCGCCGGGCGCCAUGCCUGCAGGUCGACUCUAGAAAACAUG
binding signal [3]: 4.5 log2 enrichment (interaction score)

GGCUAGAACUAGUGGAUCCCCCGGCGCCCGGCGGCUCGAGCCCGGGUAAGUGUAAAUCGUCUGCAUGCCGCCGGGCGCCAUGCCUGCAGGUCGACUCUAGAAAACAUG
binding signal [4]: 2.87 log2 enrichment (interaction score)

GGCUAGAACUAGUGGAUCCCCCGGCGCCCGGCGGCUCGAGCCCGGGUAAGUGAAAAUAGUCUGCAUGCCGCCGGGCGCCAUGCCUGCAGGUCGACUCUAGAAAACAUG
binding signal [5]: 4.15 log2 enrichment (interaction score) | binding signal [6]: 1.98 log2 enrichment (interaction score) | binding signal [7]: 2.45 log2 enrichment (interaction score)

GGCUAGAACUAGUGGAUCCCCCGGCGCCCGGCGGCUCGAGCCCGGGUAAGUUUAAAUAGUCUGCAUGCCGCCGGGCGCCAUGCCUGCAGGUCGACUCUAGAAAACAUG
binding signal [8]: 2.98 log2 enrichment (interaction score) | binding signal [9]: 4.45 log2 enrichment (interaction score)

GGCUAGAACUAGUGGAUCCCCCGGCGCCCGGCGGCUCGAGCCCGGGUAAGUGUCAAUAGUCUGCAUGCCGCCGGGCGCCAUGCCUGCAGGUCGACUCUAGAAAACAUG
binding signal [10]: 5.23 log2 enrichment (interaction score) | binding signal [11]: 4.28 log2 enrichment (interaction score) | binding signal [12]: 4.24 log2 enrichment (interaction score) | binding signal [13]: 3.85 log2 enrichment (interaction score) | binding signal [14]: 5.4 log2 enrichment (interaction score) | binding signal [15]: 5.78 log2 enrichment (interaction score)

GGCUAGAACUAGUGGAUCCCCCGGCGCCCGGCGGCUCGAGCCCGGGUAAGUGUAAGUAGUCUGCAUGCCGCCGGGCGCCAUGCCUGCAGGUCGACUCUAGAAAACAUG
binding signal [16]: 5.41 log2 enrichment (interaction score)

GGCUAGAACUAGUGGAUCCCCCGGCGCCCGGCGGCUCGAGCCCGGGUAAGUGGAAAUAGUCUGCAUGCCGCCGGGCGCCAUGCCUGCAGGUCGACUCUAGAAAACAUG
binding signal [17]: 2.11 log2 enrichment (interaction score)
